A selection: hits, their analogues and other compounds. The true share with any hit is near 3.8%.
NTR1 agonist: agonists of human NTR1, primary screen, imaging, U2OS cells, beta-arrestin-GFP, high content | Neurotensin receptor type 1 (Homo sapiens), P30989 | NTR1-U2OS beta-arrestin-GFP spot imaging, agonist mode | activation, % at 20 µM | 330,000 compounds, 0.17% hits | AID 493036, 2011;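 active = activation at or above 40% of the spot to cytoplasm intensity ratio, with at least 20 cells analyzed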
Target sequence (P30989 whole entry, looked up): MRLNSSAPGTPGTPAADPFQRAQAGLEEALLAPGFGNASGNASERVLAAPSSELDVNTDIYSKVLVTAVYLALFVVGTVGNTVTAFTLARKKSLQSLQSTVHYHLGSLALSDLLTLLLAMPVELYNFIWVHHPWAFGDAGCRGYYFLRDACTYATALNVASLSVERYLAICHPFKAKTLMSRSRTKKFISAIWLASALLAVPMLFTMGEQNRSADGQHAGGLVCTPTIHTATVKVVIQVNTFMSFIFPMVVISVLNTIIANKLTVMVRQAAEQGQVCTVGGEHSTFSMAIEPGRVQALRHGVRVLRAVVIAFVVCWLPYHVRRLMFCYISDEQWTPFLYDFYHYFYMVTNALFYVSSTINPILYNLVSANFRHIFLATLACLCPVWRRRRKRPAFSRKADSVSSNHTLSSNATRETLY
697 NFkB inh: inhibitors of PMA/ionomycin-induced NF-kB reporter, 697 cells, primary screen, B-cell NF-kB inhibitor project, cell-based, luminescence, uHTS; 697 B-cell NF-kB luciferase reporter, 16 h; inhibition, % at 4 µM; 330,000 compounds, 0.33% hits; in the data active = inhibition above about 35%
Jurkat NFkB inh: inhibitors of induced NF-kB luciferase reporter, primary screen, TCR NF-kB activation inhibitor project, cell-based, luminescence, uHTS; inhibition, % at 4 µM; 330,000 compounds, 0.53% hits; Jurkat, PMA/ionomycin-induced NF-kB luciferase reporter; in the data active = inhibition above about 50%
Beta cell apopt: inhibitors of cytokine-induced beta cell apoptosis, primary screen, luminescence | INS-1E cytokine-induced death, ATP luminescence, 48 h; percent of positive-control rescue, neutral wells zero | protection from apoptosis, % (concentration not given with the values) | 300,000 compounds, 0.8% hits;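 active = Every replicate reaches about 75%, or at least half do and their mean reaches it too, limit read from the data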;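 note: higher means more ATP so stronger rescue from cytokine killing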
Mdm2-MdmX inh: inhibitors of human Mdm2-MdmX association, primary screen, cell-based, luminescence, split luciferase, SaOS-2, uHTS; SaOS-2 split-luciferase Mdm2/MdmX complementation; Protein Mdm4 (Homo sapiens) + E3 ubiquitin-protein ligase Mdm2 (Homo sapiens), …; inhibition, % at 8 µM; 330,000 compounds, 3% hits;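 active = inhibition of at least 50% at 8 µM in the primary screen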
A1 inh: caspase 3/7 activation in MEF A1-2A-BIM cells, primary screen, A1 inhibitor project, cell-based, luminescence, HTS | 330,000 compounds, 0.066% hits | caspase activation, % (no concentration beside the values) | Caspase-Glo 3/7 luminescence, 3 h; percent of clofoctol response, vehicle zero;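 active = over half of replicate activation scores above 10%, or exactly half above 10 with the replicate mean above 10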
Mdm2-MdmX conf: Mdm2-MdmX complex disruptors, retested hits, confirmation, luminescence, single concentration. shares compounds with Mdm2-MdmX inh. Mdm2-MdmX binding, luminescent assay. inhibition, % at 8 µM. 10,000 compounds, 55% hits. AID 489028, 2010; in the data active = inhibition above about 40%
FLuc counter: full-length luciferase signal inhibition, confirmation, counter-screen for Mdm2/MdmX interaction inhibitor project, cell-based, single concentration, SaOS-2. shares compounds with Mdm2-MdmX inh. SaOS-2 full-length luciferase counterscreen, luminescence. inhibition, % at 8 µM. 6,200 compounds, 77% hits. AID 504607, 2011;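 active = mean inhibition at 8 µM reaching about 37%, which flags the compound as non-specific, limit read from the data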;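 note: p53-null SaOS-2 cells with luciferase driven by a doxycycline-inducible promoter; compound on cells about two nights before reading with doxycycline added after day one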
A number is an active result; . = inactive; ? = inconclusive; / = not tested or not shown.

SMILES	NTR1 agonist	697 NFkB inh	Jurkat NFkB inh	Beta cell apopt	Mdm2-MdmX inh	A1 inh	Mdm2-MdmX conf	others
COc1ccc2nc(N/C(N)=N/C(=S)Nc3c(C)cccc3C)nc(C)c2c1	.	.	.	.	57	.	41	FLuc counter=68
Nc1ncnc2c1ncn2[C@@H]1O[C@H](CNC(=O)[C@H](N)Cc2cscn2)[C@@H](O)[C@H]1O	.	.	/	/	.	/	/
COc1ccc(CNC(=O)CSc2nc(-c3ccccc3)cc(-c3cccs3)c2C#N)cc1	.	.	.	.	63.4	.	.
CCOC(=O)/C=c1\s/c(=C\c2ccc(-c3ccccc3)cc2)c(=O)n1CC(=O)NCc1ccc2c(c1)OCO2	.	.	.	.	84	.	.
Cc1nc(C)c(C(=O)OCC(=O)Nc2ccccc2)s1	.	.	.	.	.	.	/
CCC(C(=O)NCCc1ccccc1OC)n1nc(C)c2c(C)n(-c3ccccc3)nc2c1=O (centres undefined)	.	.	.	.	.	.	/
CCc1ccc(-c2cc3c(=O)n(CC(=O)NCCCN4CCC(Cc5ccccc5)CC4)nc(C)n3n2)cc1	.	.	.	.	100	.	99	FLuc counter=53
O=CN/N=C/c1c(O)ccc2ccccc12	.	.	.	.	50.4	.	.
C[C@@H]1C[C@H]2[C@@H]3C[C@H](F)C4=CC(=O)C=C[C@]4(C)[C@@]3(Cl)[C@@H](O)C[C@]2(C)[C@H]1C(=O)COC(=O)C(C)(C)C	.	.	.	.	.	.	/
C/C=C(\C)CN1CCC(n2nccc2NC(=O)CCCc2ccccc2)CC1	.	.	.	.	.	.	/
COc1ccc([N+](=O)[O-])cc1COc1ccc2c(-c3ccccc3)cc(=O)oc2c1	.	.	.	.	52	.	.
Nc1nonc1-n1nnc(C(=O)N/N=C/c2cccc(F)c2)c1-c1ccc2c(c1)OCO2	.	.	.	.	.	.	/
CN1CCN(C(=O)CCCN2C(=O)/C(=C/c3ccc(Cl)cc3)SC2=S)CC1	.	.	.	.	52	.	.
NC(=O)[C@H]1CC2(CC(c3cccc(NC(=O)COc4ccc(Cl)cc4)c3)=NO2)CN1C(=O)CC(c1ccccc1)c1ccccc1 (some centres undefined)	.	.	.	.	54	.	.
COC(=O)c1ccc(NC(=O)Cn2nc(C)c3ccccc3c2=O)cc1	.	.	.	/	.	.	/
CCOC(=O)C1=CN(Cc2cccc(F)c2)S(=O)(=O)N(CC)C1c1ccc(F)c(Cl)c1 (centres undefined)	.	.	/	/	.	/	/
CCN1CCN(c2ncc(C(=O)Nc3cc(Cl)ccc3OC)c3ccccc23)CC1	.	.	.	.	54	.	.
COc1cccc(-c2nn(C)c3sc(C(=O)NCc4ccc(C)o4)cc23)c1	.	.	.	.	70	.	.
COc1ccc2cc(C(=O)N/N=C/c3sc4ccccc4c3O)ccc2c1	.	.	.	92	89	.	89	FLuc counter=.
Cc1oc(-c2cccc3ccccc23)nc1CN1CCN(c2ncnc3ccccc23)CC1	.	.	.	.	.	.	/
CCOc1ccc(NC(=O)CN(C)C(=O)c2cc(-c3ccc(OC)cc3)nc3ccccc23)cc1OCC	.	.	.	.	70.7	.	46.1	FLuc counter=74.8
CCN(CC)CCOC(=O)c1ccc(N/C=C(/C#N)c2nc(-c3ccc(OC)cc3)cs2)cc1	.	.	.	.	.	.	/
Cn1c(=O)c2c(SCc3cccc(C(F)(F)F)c3)nc(-c3ccco3)nc2n(C)c1=O	.	.	.	.	82.7	.	.
CCCCC(=O)Nc1sc2c(c1C#N)CC(C)(C)OC2	.	.	.	.	.	.	/
CCOC(=O)c1nnc(-c2ccc(C)cc2)nc1Sc1ccccc1Cl	.	.	.	.	54	.	.
SMILES	NTR1 agonist	697 NFkB inh	Jurkat NFkB inh	Beta cell apopt	Mdm2-MdmX inh	A1 inh	Mdm2-MdmX conf	others
CCNc1nc(N)nc(-c2cc(Cl)ccc2O)n1	.	.	.	.	.	.	/
CCN(CC)CCOc1ccc(/C(=C(\Cl)c2ccccc2)c2ccccc2)cc1	.	.	.	.	69	.	.
Cc1ccc(NS(=O)(=O)c2ccc(-c3cnc(C4CC4)o3)cc2)cc1	.	.	.	.	53.1	.	50.6	FLuc counter=49.6
N#CC1=C(N)C(C#N)(C#N)C(c2cccnc2)C2CC(c3ccccc3)CC=C12 (centres undefined)	.	.	.	.	62.0	.	61.3	FLuc counter=.
COc1ccc(NC(=O)c2cc3c(-c4ccc(OC)c(OC)c4)nn(C)c3s2)cc1OC	.	.	.	.	97	?	67	FLuc counter=50
CCOc1ccc(C(=O)Nc2cc(C)on2)cc1	.	.	.	.	.	?	/
COc1cccc(/C=N/Nc2cc(-n3nc(C)cc3-c3ccccc3)ncn2)c1O	.	.	.	/	59	.	78	FLuc counter=50
Cc1ccc2sc(N(CCCN(C)C)C(=O)c3ccc(S(=O)(=O)N(C)C4CCCCC4)cc3)nc2c1C	.	.	.	/	99	.	54	FLuc counter=67
Cc1ccc(NC(=O)c2cc3c(=O)oc4ccc(C)cc4c3s2)nc1	.	.	.	.	75	.	.
O=C(CSc1nc2nn(-c3ccccc3)c(=O)c-2c2n1CCCCC2)Nc1ccc(OC(F)F)cc1	.	.	.	.	.	.	/
O=C(Nc1nc2c(s1)CCCC2)c1cc(-c2ccc3c(c2)OCO3)nc2ccccc12	.	.	.	.	.	.	/
COC(=O)C(N)CCCCN (centres undefined)	.	.	.	.	.	.	/

Compound activity (PubChem)
